The nature of experiment [1]: antimalarial activity against Dd2 strain (AID 2302;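 active = growth inhibition above 50% at the single 2 µM test dose, taken to imply half-maximal potency below 2 µM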;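 also: 0% = DMSO untreated growth and 100% = chloroquine plus artemisinin killed control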). The settings on record: P. falciparum Dd2 in RBCs, LDH growth readout, 72 h; at 2 µM; active compounds read high.
Experiment [2] is described as follows: HepG2 cytotoxicity, primary screen, cytotoxicity control for P. falciparum antimalarial project, cell-based, ATP luminescence (AID 2303;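 active = inhibition above 50%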;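 also: 0% = DMSO wells and 100% = digitonin-killed cells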). The conditions noted are these: HepG2 viability, 24-48 h, at 10 µM, active compounds read high.
Experiment [3] has as its target L-lactate dehydrogenase (Plasmodium falciparum (isolate CDC / Honduras)) (UniProt Q27743). Briefly: PfLDH activity inhibition – cell lysate, 3D7 strain, counter-screen for P. falciparum growth inhibition project (AID 2304).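 Also: 0% = vehicle and 100% = reference inhibitor.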 The conditions noted are these: P. falciparum 3D7 crude extract, LDH APAD/NBT absorbance; at 2 µM; active compounds read high. (In general: The purpose of a counterscreen is to sort out artefacts and off-target activity.)

A short description of experiment [4]: inhibition of 3D7 malaria parasite growth – strain 3D7 (AID 2306).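 Also: 0% = DMSO wells and 100% = chloroquine plus artemisinin control wells.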 The conditions noted are these: P. falciparum 3D7 erythrocytic growth, LDH absorbance, 72 h; at 2 µM; active compounds read high.
Experiment [5] concerns the target Calcium-dependent protein kinase 1 (Plasmodium falciparum (isolate 3D7)) (UniProt P62344). Briefly: PfCDPK1 kinase inhibitors, biochemical, TCAMS library (AID 1159585; cut-off not given, nearly all actives have IC50 up to about 0.98 µM;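 also: inhibitors leave more ATP so luminescence rises with inhibition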). The settings on record: recombinant PfCDPK1, Kinase-Glo ATP depletion luminescence. In general terms: In Kinase-Glo more light means more ATP remaining.
The target in experiment [6] is Plasmodium falciparum protein kinase 6 (PK6, PF3D7_1337100) (UniProt Q8IDW1). Briefly: PfPK6 kinase inhibitors, biochemical, TCAMS library (AID 1159586). The conditions noted are these: recombinant PfPK6, Kinase-Glo ATP depletion luminescence.
For experiment [7], the target named is Protein kinase 7 (PK7), Plasmodium falciparum 3D7 (PF3D7_0213400) (UniProt Q7YTF7). Briefly: inhibition of Plasmodium PK7 catalytic activity – biochemical, TCAMS antimalarial set, Kinase-Glo luminescence (AID 1159587). The conditions noted are these: recombinant PfPK7, Kinase-Glo ATP depletion luminescence.
Experiment [8] has as its target Calcium-dependent protein kinase 4 (Plasmodium falciparum (isolate 3D7)) (UniProt Q8IBS5). Briefly: PfCDPK4 kinase inhibitors, biochemical, TCAMS library (AID 1159588; cut-off not given, nearly all actives have IC50 up to about 0.91 µM). The settings on record: recombinant PfCDPK4, Kinase-Glo ATP depletion luminescence.

SMILES strings stand for the structures. A number with no mark means an inactive call. For some of these results: Measured potencies and affinities stand elsewhere. Activity calls are given as the source filed them. Unless noted, no rule for the calls is given here.

The inhibition is the drop in the measured response relative to a control, in per cent.

Protein kinase 7 (PK7), Plasmodium falciparum 3D7 (PF3D7_0213400), sequence (Q7YTF7 1-343): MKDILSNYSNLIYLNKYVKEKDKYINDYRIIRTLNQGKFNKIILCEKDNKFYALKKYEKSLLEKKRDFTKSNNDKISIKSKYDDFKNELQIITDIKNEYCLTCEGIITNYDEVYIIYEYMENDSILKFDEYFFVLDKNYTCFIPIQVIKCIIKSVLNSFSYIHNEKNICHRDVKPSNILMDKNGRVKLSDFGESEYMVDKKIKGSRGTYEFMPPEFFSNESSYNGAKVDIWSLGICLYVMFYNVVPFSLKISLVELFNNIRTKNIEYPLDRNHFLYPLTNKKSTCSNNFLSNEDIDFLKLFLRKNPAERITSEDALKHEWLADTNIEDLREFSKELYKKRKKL
L-lactate dehydrogenase (Plasmodium falciparum (isolate CDC / Honduras)), sequence (Q27743 whole entry, looked up): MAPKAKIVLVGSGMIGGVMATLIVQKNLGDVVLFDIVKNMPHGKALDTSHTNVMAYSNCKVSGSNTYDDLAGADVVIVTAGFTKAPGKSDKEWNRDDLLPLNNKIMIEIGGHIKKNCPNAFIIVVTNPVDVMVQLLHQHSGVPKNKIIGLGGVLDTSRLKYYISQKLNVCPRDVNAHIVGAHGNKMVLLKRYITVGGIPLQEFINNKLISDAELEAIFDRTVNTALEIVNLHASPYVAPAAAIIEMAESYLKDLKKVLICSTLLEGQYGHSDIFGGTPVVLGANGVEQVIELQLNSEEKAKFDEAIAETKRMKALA
Calcium-dependent protein kinase 1 (Plasmodium falciparum (isolate 3D7)), sequence (P62344 whole entry, looked up): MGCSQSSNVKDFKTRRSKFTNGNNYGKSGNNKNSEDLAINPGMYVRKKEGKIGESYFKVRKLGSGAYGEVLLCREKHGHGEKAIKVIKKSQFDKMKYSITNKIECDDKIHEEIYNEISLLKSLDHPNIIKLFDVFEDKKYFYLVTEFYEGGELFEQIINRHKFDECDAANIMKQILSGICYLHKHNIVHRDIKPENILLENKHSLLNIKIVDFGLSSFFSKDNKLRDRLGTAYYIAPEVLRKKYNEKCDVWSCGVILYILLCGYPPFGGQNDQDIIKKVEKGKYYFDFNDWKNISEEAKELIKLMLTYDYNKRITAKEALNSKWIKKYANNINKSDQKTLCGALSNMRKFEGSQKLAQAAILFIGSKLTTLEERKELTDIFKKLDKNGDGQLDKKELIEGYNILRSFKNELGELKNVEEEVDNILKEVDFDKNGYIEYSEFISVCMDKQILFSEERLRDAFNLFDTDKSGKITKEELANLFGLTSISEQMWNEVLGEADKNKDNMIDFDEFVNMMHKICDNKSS
Calcium-dependent protein kinase 4 (Plasmodium falciparum (isolate 3D7)), sequence (Q8IBS5 whole entry, looked up): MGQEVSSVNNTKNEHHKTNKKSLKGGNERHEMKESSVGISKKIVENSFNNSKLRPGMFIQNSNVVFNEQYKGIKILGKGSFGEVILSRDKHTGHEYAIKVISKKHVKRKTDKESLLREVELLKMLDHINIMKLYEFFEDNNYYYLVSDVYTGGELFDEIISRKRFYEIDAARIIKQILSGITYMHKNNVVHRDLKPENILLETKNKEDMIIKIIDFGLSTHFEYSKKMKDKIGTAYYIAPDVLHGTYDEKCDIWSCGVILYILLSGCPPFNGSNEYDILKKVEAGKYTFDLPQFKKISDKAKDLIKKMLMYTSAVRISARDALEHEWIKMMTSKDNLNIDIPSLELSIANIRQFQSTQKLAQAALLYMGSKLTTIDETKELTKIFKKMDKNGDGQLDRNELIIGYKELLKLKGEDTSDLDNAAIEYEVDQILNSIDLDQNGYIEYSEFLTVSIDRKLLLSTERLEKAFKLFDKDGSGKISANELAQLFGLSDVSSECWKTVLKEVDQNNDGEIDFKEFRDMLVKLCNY
Plasmodium falciparum protein kinase 6 (PK6, PF3D7_1337100), sequence (Q8IDW1 1-305): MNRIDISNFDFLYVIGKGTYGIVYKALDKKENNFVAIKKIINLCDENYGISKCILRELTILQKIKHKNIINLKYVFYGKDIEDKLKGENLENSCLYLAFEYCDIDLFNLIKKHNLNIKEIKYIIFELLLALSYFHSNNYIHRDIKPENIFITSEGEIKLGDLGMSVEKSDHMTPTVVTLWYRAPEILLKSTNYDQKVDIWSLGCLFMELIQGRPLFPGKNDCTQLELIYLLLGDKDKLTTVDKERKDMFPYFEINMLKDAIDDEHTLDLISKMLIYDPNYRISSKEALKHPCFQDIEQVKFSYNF

`CCOc1ccc2nc(C)cc(NN=Cc3cccc([N+](=O)[O-])c3)c2c1`: the growth inhibition in experiment [1] was 93% (active); in experiment [4], 101% (active). The inhibition in experiment [2] was 7%; in experiment [3], 0%. Also, the outcome in experiment [5], in experiment [6], in experiment [7] and in experiment [8] was inactive.
`Cc1cc(NCCC(=O)NCCOc2ccccc2)nc(NCCc2ccc(F)cc2)n1`: the growth inhibition was 4% in experiment [1] and 97% (active) in experiment [4]. Further, the inhibition in experiment [2] was 14%; in experiment [3], 2%. Moreover, the outcome in experiment [5], in experiment [6], in experiment [7] and in experiment [8] was inactive.
`O=C(NC1CCC(N2CCCC(OCc3ccccc3)C2)CC1)c1cc2ccccc2[nH]1` (stereo not given): the growth inhibition in experiment [1] was 11%; in experiment [4], 94% (active). In addition, the inhibition is 38% in experiment [2] and -1% in experiment [3]. In addition, the outcome in experiment [5], in experiment [6], in experiment [7] and in experiment [8] was inactive.
As to `Cc1cccc(C(=O)Nc2ccnc(N3CCC(N(C)Cc4cccc(C#N)c4)CC3)c2)c1`, the values for the growth inhibition in experiment [1] and in experiment [4] were 52% (active) and 101% (active), respectively. In addition, the inhibition in experiment [2] is 5%; in experiment [3], -2%. In addition, the result in experiment [5], in experiment [6], in experiment [7] and in experiment [8] was inactive.
In the case of `CC(C)Oc1cc2c(cc1NS(=O)(=O)c1ccc(-c3ccc(Cl)s3)cc1F)CCN(C)CC2`, the figures for the growth inhibition in experiment [1] and in experiment [4] were 1% and 99% (active), respectively. For the same compound, the inhibition is 23% in experiment [2] and -5% in experiment [3]. In addition, the result in experiment [5], in experiment [6], in experiment [7] and in experiment [8] was inactive.
As to `CCc1cc([C@H]2O[C@@H](n3cnc4c(NCC(c5ccccc5)c5ccccc5)nc(NCCNc5ccccn5)nc43)[C@H](O)[C@@H]2O)on1`, the growth inhibition in experiment [1] was 32%; in experiment [4], 94% (active). Besides, the inhibition in experiment [2] is 14%; in experiment [3], -9%. Also, the result in experiment [5], in experiment [6], in experiment [7] and in experiment [8] was inactive.
`CC(=O)Nc1ccc(S(=O)(=O)N(Cc2cccc(Oc3ccccc3)c2)C2CCN(C/C=C(\C)CCC=C(C)C)CC2)cc1`: the growth inhibition in experiment [1] was 99% (active); in experiment [4], 100% (active). The inhibition in experiment [2] was 22%; in experiment [3], 0%. In addition, the outcome in experiment [5], in experiment [6], in experiment [7] and in experiment [8] was inactive.
For the compound `CC(CN1CCN(C)CC1)C(=O)Nc1ccc(-c2ccc(-c3nc4ccc(C(F)(F)F)cc4[nH]3)cc2)cc1` (stereo not given), the growth inhibition in experiment [1] was 100% (active); in experiment [4], 101% (active). For the same compound, the inhibition was 19% in experiment [2] and -8% in experiment [3]. Moreover, the outcome in experiment [5], in experiment [6], in experiment [7] and in experiment [8] was inactive.
On to `CN1CCN(c2ccc(Nc3c4ccccc4nc4ccccc34)cc2)CC1`, for which the growth inhibition in experiment [1] was 94% (active); in experiment [4] it was 100% (active). In addition, the inhibition is -3% in experiment [2] and -4% in experiment [3]. The outcome in experiment [5], in experiment [6], in experiment [7] and in experiment [8] was inactive.
As to `Cc1cc(N[C@@H](CC(C)C)C(=O)NCc2cccs2)nc(Nc2ccccc2)n1`, the growth inhibition in experiment [1] was 57% (active); in experiment [4], 100% (active). Moreover, the inhibition in experiment [2] was 18%; in experiment [3], 1%. The outcome in experiment [5], in experiment [6], in experiment [7] and in experiment [8] was inactive.
In the case of `O=C(Nc1ccc(C(=O)OCC(c2ccccc2)c2ccccc2)cc1)N[C@@H](Cc1ccc(O)cc1)C(=O)NC1CCN(Cc2ccc(O)cc2)C1` (stereo not given in full), the figures for the growth inhibition in experiment [1] and in experiment [4] were -4% and 96% (active), respectively. Also, the inhibition in experiment [2] is -9%; in experiment [3], 1%. Also, the result in experiment [5], in experiment [6], in experiment [7] and in experiment [8] was inactive.
In the case of `CN(C)c1ccc(N2C(N)=NC(N)=NC23CCCC3)cc1`, the growth inhibition is 0% in experiment [1] and 97% (active) in experiment [4]. For the same compound, the inhibition is 1% in experiment [2] and -2% in experiment [3]. Also, the result in experiment [5], in experiment [6], in experiment [7] and in experiment [8] was inactive.
`O=C(Nc1ccc(-c2nc3ccccc3[nH]2)cc1)c1ccc([N+](=O)[O-])s1`: the growth inhibition in experiment [1] was 77% (active); in experiment [4] it was 101% (active). Also, the inhibition in experiment [2] is 83% (active); in experiment [3] it was -6%. For the same compound, the result in experiment [5], in experiment [6], in experiment [7] and in experiment [8] was inactive.
Turning to `COc1ccc(C2C(C(=O)Nc3ccc(C)cc3Br)c3ccccc3C(=O)N2C)cc1` (stereo not given), the growth inhibition was 2% in experiment [1] and 96% (active) in experiment [4]. Moreover, the figures for the inhibition in experiment [2] and in experiment [3] were 4% and 6%, respectively. Further, the result in experiment [5], in experiment [6], in experiment [7] and in experiment [8] was inactive.
Consider `O=C(OCc1ccccn1)c1nc2ccccc2[nH]1`, for which the growth inhibition in experiment [1] was 97% (active); in experiment [4], 92% (active). The inhibition in experiment [2] is 63% (active); in experiment [3] it was -2%. Also, the outcome in experiment [5], in experiment [6], in experiment [7] and in experiment [8] was inactive.
In the case of `Cc1cccc(OCC(=O)Nc2cccc(NC(=O)COc3cccc(C)c3)n2)c1`, the growth inhibition in experiment [1] is 30%; in experiment [4], 98% (active). Also, the inhibition in experiment [2] was -3%; in experiment [3] it was 0%. Besides, the result in experiment [5], in experiment [6], in experiment [7] and in experiment [8] was inactive.
For `CSc1nnc2n(Cc3ccccc3)c(=O)c3c(n12)-c1ccccc1CC31CCCCC1`, the growth inhibition was -6% in experiment [1] and 93% (active) in experiment [4]. The inhibition is 0% in experiment [2] and 1% in experiment [3]. Also, the outcome in experiment [5], in experiment [6], in experiment [7] and in experiment [8] was inactive.
For the compound `CCc1ccccc1-c1csc(C(=O)NCC2CCN(Cc3ccc(C(C)(C)C)cc3)C2)c1` (stereo not given), the growth inhibition in experiment [1] was 15%; in experiment [4], 90% (active). For the same compound, the inhibition in experiment [2] is 25%; in experiment [3] it was -2%. The result in experiment [5], in experiment [6], in experiment [7] and in experiment [8] was inactive.
For `COc1cc(NC(=O)c2sc(-c3ccc(Cl)cc3)cc2NC(=O)N2CCCC2)ccc1OCCN1CCCC1`, the growth inhibition is 61% (active) in experiment [1] and 101% (active) in experiment [4]. Also, the inhibition is 22% in experiment [2] and 0% in experiment [3]. Moreover, the outcome in experiment [5], in experiment [6], in experiment [7] and in experiment [8] was inactive.
As for `O=C(NC1CCN(Cc2ccccc2)CC1)c1cc(-c2ccncc2)nc2ccc(Cl)cc12`, the results for the growth inhibition in experiment [1] and in experiment [4] were 27% and 97% (active), respectively. Besides, the values for the inhibition in experiment [2] and in experiment [3] were 17% and 0%, respectively. For the same compound, the result in experiment [5], in experiment [6], in experiment [7] and in experiment [8] was inactive.
